# Measurements: ChEMBL document CHEMBL1961873, “Compounds: GSK PKIS; Assays: Nanosyn kinase panel” (2012)
# Assays:
# [1] = biological target: Sphingosine kinase 1 (Homo sapiens) (UniProt Q9NYA1); details: at 1 µM;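 further: mean SPHK1 inhibition value reported from the GSK PKIS kinase panel screen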
# [2] = biological target: T1, Sphingosine kinase 2 (Homo sapiens) (UniProt Q9NRA0); details: at 0.1 µM
# T1 sequence (whole entry): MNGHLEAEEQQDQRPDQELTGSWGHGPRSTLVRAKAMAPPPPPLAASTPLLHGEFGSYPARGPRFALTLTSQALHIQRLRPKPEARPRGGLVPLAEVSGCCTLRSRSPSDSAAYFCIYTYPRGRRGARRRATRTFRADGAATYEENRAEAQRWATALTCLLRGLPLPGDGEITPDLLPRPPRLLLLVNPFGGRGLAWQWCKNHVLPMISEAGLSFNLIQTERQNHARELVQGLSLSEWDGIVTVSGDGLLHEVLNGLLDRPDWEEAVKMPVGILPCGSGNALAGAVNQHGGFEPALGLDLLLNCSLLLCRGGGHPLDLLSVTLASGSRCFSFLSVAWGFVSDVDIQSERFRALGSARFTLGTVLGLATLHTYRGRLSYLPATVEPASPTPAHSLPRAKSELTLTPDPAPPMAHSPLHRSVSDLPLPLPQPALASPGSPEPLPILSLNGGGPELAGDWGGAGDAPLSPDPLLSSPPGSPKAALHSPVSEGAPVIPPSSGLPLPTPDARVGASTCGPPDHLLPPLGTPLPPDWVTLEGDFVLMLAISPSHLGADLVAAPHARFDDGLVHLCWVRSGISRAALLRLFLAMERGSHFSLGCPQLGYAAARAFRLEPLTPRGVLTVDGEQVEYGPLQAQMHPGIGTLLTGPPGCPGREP
# [3] = biological target: T1, Sphingosine kinase 2 (Homo sapiens); details: at 1 µM
# [4] = biological target: Casein kinase II subunit alpha (Homo sapiens) (UniProt P68400); details: at 0.1 µM
# Casein kinase II subunit alpha (Homo sapiens), sequence (P68400 whole entry, looked up): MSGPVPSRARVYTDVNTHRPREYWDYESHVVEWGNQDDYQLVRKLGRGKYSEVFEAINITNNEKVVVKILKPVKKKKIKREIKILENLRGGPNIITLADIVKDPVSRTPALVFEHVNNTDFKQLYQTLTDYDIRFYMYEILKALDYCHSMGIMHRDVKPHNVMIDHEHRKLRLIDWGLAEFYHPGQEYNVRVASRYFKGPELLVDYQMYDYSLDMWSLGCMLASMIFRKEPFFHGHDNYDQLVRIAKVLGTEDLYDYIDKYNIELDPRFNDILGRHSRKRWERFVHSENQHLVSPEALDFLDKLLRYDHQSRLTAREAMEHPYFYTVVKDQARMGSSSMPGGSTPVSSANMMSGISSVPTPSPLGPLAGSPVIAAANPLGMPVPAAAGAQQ
# [5] = biological target: Casein kinase II subunit alpha (Homo sapiens) (UniProt P68400); details: at 1 µM
# [6] = biological target: T2, Inhibitor of nuclear factor kappa-B kinase subunit alpha (Homo sapiens) (UniProt O15111); details: at 0.1 µM
# T2 sequence (whole entry): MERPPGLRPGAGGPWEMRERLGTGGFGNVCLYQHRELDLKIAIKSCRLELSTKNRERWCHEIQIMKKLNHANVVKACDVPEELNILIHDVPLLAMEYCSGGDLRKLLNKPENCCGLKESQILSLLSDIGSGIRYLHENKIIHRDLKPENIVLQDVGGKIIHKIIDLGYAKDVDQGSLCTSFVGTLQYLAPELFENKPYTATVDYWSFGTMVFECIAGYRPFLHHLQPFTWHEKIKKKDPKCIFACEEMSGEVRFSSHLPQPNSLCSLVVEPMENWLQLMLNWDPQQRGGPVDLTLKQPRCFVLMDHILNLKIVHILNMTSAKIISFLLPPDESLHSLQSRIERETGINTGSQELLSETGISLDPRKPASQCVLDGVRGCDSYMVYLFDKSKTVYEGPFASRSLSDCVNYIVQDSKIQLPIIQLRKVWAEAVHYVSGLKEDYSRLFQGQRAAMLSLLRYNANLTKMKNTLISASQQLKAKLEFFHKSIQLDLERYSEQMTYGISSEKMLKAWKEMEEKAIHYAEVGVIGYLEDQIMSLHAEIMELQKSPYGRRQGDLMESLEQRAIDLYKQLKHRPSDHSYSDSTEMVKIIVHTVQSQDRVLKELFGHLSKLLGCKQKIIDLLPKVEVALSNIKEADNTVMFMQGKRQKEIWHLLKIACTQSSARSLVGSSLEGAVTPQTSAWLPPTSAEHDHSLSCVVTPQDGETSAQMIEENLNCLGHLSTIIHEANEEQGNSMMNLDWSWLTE
# [7] = biological target: T2, Inhibitor of nuclear factor kappa-B kinase subunit alpha (Homo sapiens); details: at 1 µM
# [8] = biological target: T3, Inhibitor of nuclear factor kappa-B kinase subunit beta (Homo sapiens) (UniProt O14920); details: at 0.1 µM
# T3 sequence (whole entry): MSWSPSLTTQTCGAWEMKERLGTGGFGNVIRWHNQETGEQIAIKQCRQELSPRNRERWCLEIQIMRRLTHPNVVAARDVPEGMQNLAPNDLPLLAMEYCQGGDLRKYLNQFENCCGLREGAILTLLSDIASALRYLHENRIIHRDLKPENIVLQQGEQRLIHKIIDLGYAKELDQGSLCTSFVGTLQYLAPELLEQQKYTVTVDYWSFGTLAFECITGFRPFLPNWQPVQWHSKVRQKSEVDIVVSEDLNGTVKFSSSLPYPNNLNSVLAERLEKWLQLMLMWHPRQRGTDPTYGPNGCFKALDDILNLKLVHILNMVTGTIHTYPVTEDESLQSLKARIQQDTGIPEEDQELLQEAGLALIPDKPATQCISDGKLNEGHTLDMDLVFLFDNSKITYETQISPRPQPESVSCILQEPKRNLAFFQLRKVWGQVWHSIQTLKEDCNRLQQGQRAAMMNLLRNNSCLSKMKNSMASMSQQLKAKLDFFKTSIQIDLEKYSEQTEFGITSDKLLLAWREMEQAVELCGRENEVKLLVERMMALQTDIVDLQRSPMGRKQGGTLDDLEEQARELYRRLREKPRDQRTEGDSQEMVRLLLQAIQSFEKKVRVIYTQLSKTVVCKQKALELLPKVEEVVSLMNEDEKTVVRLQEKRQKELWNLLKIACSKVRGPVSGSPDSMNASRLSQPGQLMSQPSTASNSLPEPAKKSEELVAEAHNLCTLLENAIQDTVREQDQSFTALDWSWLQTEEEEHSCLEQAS
# [9] = biological target: T3, Inhibitor of nuclear factor kappa-B kinase subunit beta (Homo sapiens); details: at 1 µM
# [10] = biological target: T4, Inhibitor of nuclear factor kappa-B kinase subunit epsilon (Homo sapiens) (UniProt Q14164); details: at 0.1 µM
# T4 sequence (whole entry): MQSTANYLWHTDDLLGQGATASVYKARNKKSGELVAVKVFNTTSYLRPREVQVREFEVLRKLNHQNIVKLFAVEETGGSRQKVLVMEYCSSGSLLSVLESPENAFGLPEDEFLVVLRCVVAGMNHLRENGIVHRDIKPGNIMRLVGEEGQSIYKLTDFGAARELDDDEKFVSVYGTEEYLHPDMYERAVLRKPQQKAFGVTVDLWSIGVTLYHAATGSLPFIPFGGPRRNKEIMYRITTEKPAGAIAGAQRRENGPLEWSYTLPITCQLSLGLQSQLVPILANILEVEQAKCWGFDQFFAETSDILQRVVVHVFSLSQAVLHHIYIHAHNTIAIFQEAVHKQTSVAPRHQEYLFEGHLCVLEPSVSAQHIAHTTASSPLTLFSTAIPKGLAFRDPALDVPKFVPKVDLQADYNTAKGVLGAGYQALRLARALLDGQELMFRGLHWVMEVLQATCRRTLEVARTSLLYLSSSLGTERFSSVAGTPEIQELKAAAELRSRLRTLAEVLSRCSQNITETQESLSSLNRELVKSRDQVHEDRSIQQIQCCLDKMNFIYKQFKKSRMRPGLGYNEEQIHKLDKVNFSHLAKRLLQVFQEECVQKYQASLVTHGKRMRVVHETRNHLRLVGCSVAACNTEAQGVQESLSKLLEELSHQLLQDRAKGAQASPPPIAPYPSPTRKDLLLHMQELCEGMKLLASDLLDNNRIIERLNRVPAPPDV
# [11] = biological target: T4, Inhibitor of nuclear factor kappa-B kinase subunit epsilon (Homo sapiens); details: at 1 µM
# [12] = biological target: T5, Serine/threonine-protein kinase Nek1 (Homo sapiens) (UniProt Q96PY6); details: at 0.1 µM
# T5 sequence (whole entry): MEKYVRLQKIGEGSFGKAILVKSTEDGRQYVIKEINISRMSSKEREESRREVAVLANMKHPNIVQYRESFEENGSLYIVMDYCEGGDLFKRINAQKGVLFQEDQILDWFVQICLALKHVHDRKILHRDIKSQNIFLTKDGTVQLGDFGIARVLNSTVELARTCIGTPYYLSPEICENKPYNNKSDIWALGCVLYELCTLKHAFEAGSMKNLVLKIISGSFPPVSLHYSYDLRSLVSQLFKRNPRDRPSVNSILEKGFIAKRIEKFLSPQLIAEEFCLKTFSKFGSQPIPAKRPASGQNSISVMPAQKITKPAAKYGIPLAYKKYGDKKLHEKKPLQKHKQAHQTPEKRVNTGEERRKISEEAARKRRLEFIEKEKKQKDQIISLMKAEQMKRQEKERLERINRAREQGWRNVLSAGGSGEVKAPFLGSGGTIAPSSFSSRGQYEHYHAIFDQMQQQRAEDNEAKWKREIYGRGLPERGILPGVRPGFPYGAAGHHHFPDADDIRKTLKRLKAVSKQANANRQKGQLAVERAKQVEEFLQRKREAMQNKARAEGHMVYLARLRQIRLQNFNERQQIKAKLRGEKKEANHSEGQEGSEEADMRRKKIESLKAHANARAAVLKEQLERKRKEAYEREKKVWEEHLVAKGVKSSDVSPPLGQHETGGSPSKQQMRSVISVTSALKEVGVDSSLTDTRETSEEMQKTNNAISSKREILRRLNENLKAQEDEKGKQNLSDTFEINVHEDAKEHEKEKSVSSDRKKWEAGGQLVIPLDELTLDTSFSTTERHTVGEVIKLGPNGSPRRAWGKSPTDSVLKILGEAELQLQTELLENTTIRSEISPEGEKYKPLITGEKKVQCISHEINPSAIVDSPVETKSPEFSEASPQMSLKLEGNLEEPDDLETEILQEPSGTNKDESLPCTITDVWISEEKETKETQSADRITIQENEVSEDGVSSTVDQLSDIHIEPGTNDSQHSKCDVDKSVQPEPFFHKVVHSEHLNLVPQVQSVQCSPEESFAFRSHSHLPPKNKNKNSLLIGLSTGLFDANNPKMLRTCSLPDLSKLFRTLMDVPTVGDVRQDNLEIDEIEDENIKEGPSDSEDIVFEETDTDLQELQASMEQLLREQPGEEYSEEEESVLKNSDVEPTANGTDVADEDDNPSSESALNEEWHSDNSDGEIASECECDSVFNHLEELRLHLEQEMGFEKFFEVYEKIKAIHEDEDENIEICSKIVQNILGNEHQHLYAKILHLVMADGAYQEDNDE
# [13] = biological target: T5, Serine/threonine-protein kinase Nek1 (Homo sapiens); details: at 1 µM
# [14] = biological target: T6, Serine/threonine-protein kinase Nek2 (Homo sapiens) (UniProt P51955); details: at 0.1 µM
# T6 sequence (whole entry): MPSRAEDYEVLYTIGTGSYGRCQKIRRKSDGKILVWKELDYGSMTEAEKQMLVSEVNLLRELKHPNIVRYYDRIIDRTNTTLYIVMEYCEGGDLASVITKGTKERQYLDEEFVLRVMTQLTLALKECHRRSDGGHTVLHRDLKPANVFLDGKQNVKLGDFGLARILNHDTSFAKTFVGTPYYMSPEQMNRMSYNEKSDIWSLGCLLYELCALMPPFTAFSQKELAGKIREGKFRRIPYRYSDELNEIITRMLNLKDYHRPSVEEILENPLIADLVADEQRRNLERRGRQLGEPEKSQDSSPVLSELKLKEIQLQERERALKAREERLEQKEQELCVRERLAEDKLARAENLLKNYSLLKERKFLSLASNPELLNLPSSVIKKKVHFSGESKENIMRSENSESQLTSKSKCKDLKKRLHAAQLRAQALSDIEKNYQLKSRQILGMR
# [15] = biological target: T6, Serine/threonine-protein kinase Nek2 (Homo sapiens); details: at 1 µM
# [16] = biological target: Serine/threonine-protein kinase Nek6 (Homo sapiens) (UniProt Q9HC98); details: at 0.1 µM
# Serine/threonine-protein kinase Nek6 (Homo sapiens), sequence (Q9HC98 whole entry): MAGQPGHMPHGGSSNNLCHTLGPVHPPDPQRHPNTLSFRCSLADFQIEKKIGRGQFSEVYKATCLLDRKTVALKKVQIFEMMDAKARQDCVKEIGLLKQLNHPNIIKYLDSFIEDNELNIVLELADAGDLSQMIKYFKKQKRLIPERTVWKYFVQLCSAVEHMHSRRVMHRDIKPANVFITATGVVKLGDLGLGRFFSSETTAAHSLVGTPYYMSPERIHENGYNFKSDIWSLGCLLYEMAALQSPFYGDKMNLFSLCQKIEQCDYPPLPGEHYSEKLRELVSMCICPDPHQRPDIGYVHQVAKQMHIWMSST
# [17] = biological target: Serine/threonine-protein kinase Nek6 (Homo sapiens) (UniProt Q9HC98); details: at 1 µM
# [18] = biological target: Serine/threonine-protein kinase Nek7 (Homo sapiens) (UniProt Q8TDX7); details: at 0.1 µM
# Serine/threonine-protein kinase Nek7 (Homo sapiens), sequence (Q8TDX7 whole entry, looked up): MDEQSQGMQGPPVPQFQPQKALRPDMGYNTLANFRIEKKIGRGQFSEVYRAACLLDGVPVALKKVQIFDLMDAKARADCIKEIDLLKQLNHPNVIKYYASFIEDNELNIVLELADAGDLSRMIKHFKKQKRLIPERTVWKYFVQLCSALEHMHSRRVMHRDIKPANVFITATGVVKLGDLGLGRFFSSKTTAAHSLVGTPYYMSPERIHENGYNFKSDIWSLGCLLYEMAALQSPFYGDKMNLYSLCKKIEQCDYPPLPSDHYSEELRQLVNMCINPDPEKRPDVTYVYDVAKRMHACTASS
# [19] = biological target: Serine/threonine-protein kinase Nek7 (Homo sapiens) (UniProt Q8TDX7); details: at 1 µM
# [20] = biological target: T7, Serine/threonine-protein kinase Nek9 (Homo sapiens) (UniProt Q8TD19); details: at 0.1 µM;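 further: reported value is the mean percent inhibition of NEK9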
# T7 sequence (whole entry): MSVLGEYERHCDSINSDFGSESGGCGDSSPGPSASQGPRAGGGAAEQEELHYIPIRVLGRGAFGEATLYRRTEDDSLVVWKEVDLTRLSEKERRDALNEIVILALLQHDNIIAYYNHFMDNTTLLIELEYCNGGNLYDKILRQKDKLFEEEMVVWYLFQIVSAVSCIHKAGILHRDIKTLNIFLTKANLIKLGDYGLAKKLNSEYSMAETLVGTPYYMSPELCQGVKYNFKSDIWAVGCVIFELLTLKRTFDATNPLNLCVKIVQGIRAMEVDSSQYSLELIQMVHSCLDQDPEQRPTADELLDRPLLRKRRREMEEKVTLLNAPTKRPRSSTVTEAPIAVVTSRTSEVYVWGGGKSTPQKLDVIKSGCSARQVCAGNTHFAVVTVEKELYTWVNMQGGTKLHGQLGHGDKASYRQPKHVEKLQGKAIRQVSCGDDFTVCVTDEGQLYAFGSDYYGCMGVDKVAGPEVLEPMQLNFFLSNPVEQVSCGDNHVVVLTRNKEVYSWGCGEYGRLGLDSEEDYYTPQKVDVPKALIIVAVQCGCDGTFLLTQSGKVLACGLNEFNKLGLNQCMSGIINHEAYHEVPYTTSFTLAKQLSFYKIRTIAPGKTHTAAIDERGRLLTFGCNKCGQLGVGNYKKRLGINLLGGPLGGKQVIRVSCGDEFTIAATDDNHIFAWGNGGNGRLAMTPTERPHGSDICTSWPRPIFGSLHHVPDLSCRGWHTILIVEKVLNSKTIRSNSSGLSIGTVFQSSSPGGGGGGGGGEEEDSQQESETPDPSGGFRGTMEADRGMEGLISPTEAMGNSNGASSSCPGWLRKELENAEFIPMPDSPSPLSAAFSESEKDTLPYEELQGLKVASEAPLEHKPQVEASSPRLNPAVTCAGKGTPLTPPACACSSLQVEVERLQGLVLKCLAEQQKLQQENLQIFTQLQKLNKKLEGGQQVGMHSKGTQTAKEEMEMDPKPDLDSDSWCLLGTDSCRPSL
# Sphingosine kinase 1 (Homo sapiens), sequence (Q9NYA1 whole entry): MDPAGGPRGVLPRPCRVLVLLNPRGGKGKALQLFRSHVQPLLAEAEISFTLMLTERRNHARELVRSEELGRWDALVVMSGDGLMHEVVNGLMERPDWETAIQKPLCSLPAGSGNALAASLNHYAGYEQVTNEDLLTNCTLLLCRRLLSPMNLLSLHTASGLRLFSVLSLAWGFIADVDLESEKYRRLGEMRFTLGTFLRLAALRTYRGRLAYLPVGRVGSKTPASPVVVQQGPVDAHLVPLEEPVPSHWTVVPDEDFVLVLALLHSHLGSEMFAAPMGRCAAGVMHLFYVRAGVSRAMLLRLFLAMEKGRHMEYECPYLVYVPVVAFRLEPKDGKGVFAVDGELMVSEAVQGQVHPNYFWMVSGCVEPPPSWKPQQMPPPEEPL
compound,measurement,setting,value
Nc1nccc(-c2c(-c3ccc(F)cc3)ncn2C2CCC(O)CC2)n1 (stereo not given),inhibition,[1],-4.02%
same,inhibition,[2],2.29%
same,inhibition,[3],0.26%
same,inhibition,[4],-0.03%
same,inhibition,[5],1.03%
same,inhibition,[6],2.77%
same,inhibition,[7],5.56%
same,inhibition,[8],0.1%
same,inhibition,[9],-1.66%
same,inhibition,[10],-3.9%
same,inhibition,[11],-2.64%
same,inhibition,[12],-1.36%
same,inhibition,[13],0.03%
same,inhibition,[14],-2.37%
same,inhibition,[15],-3.67%
same,inhibition,[16],-4.15%
same,inhibition,[17],-1.66%
same,inhibition,[18],-2.24%
same,inhibition,[19],-4.78%
same,inhibition,[20],2.41%
